Results: the supplement of paper PMC12282887
± gives the standard deviation of the averaged measurements.

How the values were obtained:
Assay in all cases: promoter activity interaction Z-score (Lux/OD deviation from empty-vector control); higher = stronger promoter induction by the compound
[1] = test system: E. coli BW25113 acrABp lux reporter
Outline: (§1)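 Four 1:2 dilutions of each compound were tested in biological duplicates on E. coli BW25113 carrying low-copy luxCDABE promoter reporters, either wild type or deleted for one of three genes. Cultures of 40 µl LB Lennox in 384-well plates were kept at 37°C and read for OD600 and luminescence every 30 min for 12 h. Integration windows were 0–8 h for wild type and 1–9 h for deletion strains, and wells under 10% of the median growth value were discarded. The score is a Z-transformed residual of growth-normalised luminescence relative to a control fit.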

[2] = test system: E. coli BW25113 micFp lux reporter
Outline: as §1

[3] = test system: E. coli BW25113 ompFp lux reporter
Outline: as §1

[4] = test system: E. coli BW25113 robp lux reporter
Outline: as §1

[5] = test system: E. coli BW25113 soxSp lux reporter
Outline: as §1

[6] = test system: E. coli BW25113 tolCp lux reporter
Outline: as §1

[7] = 0.062 µg/ml, genetic background: wild type
[8] = 0.062 µg/ml, genetic background: ΔmarA
[9] = 0.062 µg/ml, genetic background: Δrob
[10] = 0.062 µg/ml, genetic background: ΔsoxS
[11] = 0.12 µg/ml, genetic background: wild type
[12] = 0.12 µg/ml, genetic background: ΔmarA
[13] = 0.12 µg/ml, genetic background: Δrob
[14] = 0.12 µg/ml, genetic background: ΔsoxS
[15] = 0.25 µg/ml, genetic background: wild type
[16] = 0.25 µg/ml, genetic background: ΔmarA
[17] = 0.25 µg/ml, genetic background: Δrob
[18] = 0.25 µg/ml, genetic background: ΔsoxS
[19] = 0.49 µg/ml, genetic background: wild type
[20] = 0.49 µg/ml, genetic background: ΔmarA
[21] = 0.49 µg/ml, genetic background: Δrob
[22] = 0.49 µg/ml, genetic background: ΔsoxS

CN(C)c1ccc(O)c2c1C[C@H]1C[C@H]3[C@H](N(C)C)C(O)=C(C(N)=O)C(=O)[C@@]3(O)C(O)=C1C2=O [Minocycline]
promoter activity interaction Z-score [1, 7]: -0.0516 ± 0.1
promoter activity interaction Z-score [1, 8]: 0.0987 ± 0.99
promoter activity interaction Z-score [1, 9]: 0.189 ± 0.07
promoter activity interaction Z-score [1, 10]: -0.577 ± 0.76
promoter activity interaction Z-score [1, 11]: 0.0573 ± 0.042
promoter activity interaction Z-score [1, 12]: 0.356 ± 1.1
promoter activity interaction Z-score [1, 13]: 0.339 ± 0.34
promoter activity interaction Z-score [1, 14]: 0.263 ± 0.16
promoter activity interaction Z-score [1, 15]: 0.223 ± 0.18
promoter activity interaction Z-score [1, 16]: 0.273 ± 0.88
promoter activity interaction Z-score [1, 17]: 0.387 ± 0.58
promoter activity interaction Z-score [1, 18]: 0.196 ± 0.47
promoter activity interaction Z-score [1, 19]: 2.47 ± 0.56
promoter activity interaction Z-score [1, 20]: 0.55 ± 0.59
promoter activity interaction Z-score [1, 21]: 2.62 ± 0.41
promoter activity interaction Z-score [1, 22]: 2.95 ± 1.3
promoter activity interaction Z-score [2, 7]: 0.172 ± 0.028
promoter activity interaction Z-score [2, 8]: -0.151 ± 0.19
promoter activity interaction Z-score [2, 9]: 0.0108 ± 0.022
promoter activity interaction Z-score [2, 10]: -0.429 ± 0.019
promoter activity interaction Z-score [2, 11]: 0.33 ± 0.72
promoter activity interaction Z-score [2, 12]: -0.0481 ± 0.0079
promoter activity interaction Z-score [2, 13]: -0.075 ± 0.12
promoter activity interaction Z-score [2, 14]: 0.127 ± 0.026
promoter activity interaction Z-score [2, 15]: 0.933 ± 0.82
promoter activity interaction Z-score [2, 16]: -0.106 ± 0.069
promoter activity interaction Z-score [2, 17]: 0.138 ± 0.07
promoter activity interaction Z-score [2, 18]: -0.0781 ± 0.17
promoter activity interaction Z-score [2, 19]: 1.77 ± 1.9
promoter activity interaction Z-score [2, 20]: 0.182 ± 0.15
promoter activity interaction Z-score [2, 21]: 0.0732 ± 0.00089
promoter activity interaction Z-score [2, 22]: 0.743 ± 0.81
promoter activity interaction Z-score [3, 7]: 0.0637 ± 0.43
promoter activity interaction Z-score [3, 8]: -0.699 ± 0.25
promoter activity interaction Z-score [3, 9]: 0.129 ± 0.49
promoter activity interaction Z-score [3, 10]: -0.457 ± 0.12
promoter activity interaction Z-score [3, 11]: 0.41 ± 0.83
promoter activity interaction Z-score [3, 12]: 0.0821 ± 0.38
promoter activity interaction Z-score [3, 13]: 0.365 ± 0.77
promoter activity interaction Z-score [3, 14]: 0.49 ± 0.25
promoter activity interaction Z-score [3, 15]: 0.511 ± 0.43
promoter activity interaction Z-score [3, 16]: -0.386 ± 0.46
promoter activity interaction Z-score [3, 17]: 0.978 ± 0.71
promoter activity interaction Z-score [3, 18]: 0.461 ± 0.59
promoter activity interaction Z-score [3, 19]: 1.65 ± 0.69
promoter activity interaction Z-score [3, 20]: 1.7 ± 0.75
promoter activity interaction Z-score [3, 21]: 1.71 ± 1.5
promoter activity interaction Z-score [3, 22]: 2.93 ± 0.19
promoter activity interaction Z-score [4, 7]: -0.379 ± 0.35
promoter activity interaction Z-score [4, 8]: -0.0848 ± 0.76
promoter activity interaction Z-score [4, 9]: 0.746 ± 0.51
promoter activity interaction Z-score [4, 10]: -0.6221 ± 0.0048
promoter activity interaction Z-score [4, 11]: 0.195 ± 0.02
promoter activity interaction Z-score [4, 12]: 0.369 ± 0.11
promoter activity interaction Z-score [4, 13]: 0.83 ± 0.12
promoter activity interaction Z-score [4, 14]: 0.357 ± 0.091
promoter activity interaction Z-score [4, 15]: 0.736 ± 1.1
promoter activity interaction Z-score [4, 16]: 0.349 ± 0.033
promoter activity interaction Z-score [4, 17]: 1.12 ± 0.15
promoter activity interaction Z-score [4, 18]: -0.142 ± 0.44
promoter activity interaction Z-score [4, 19]: 0.715 ± 0.67
promoter activity interaction Z-score [4, 20]: 0.586 ± 0.056
promoter activity interaction Z-score [4, 21]: 0.685 ± 1.6
promoter activity interaction Z-score [4, 22]: 0.64 ± 1.7
promoter activity interaction Z-score [5, 7]: 0.269 ± 0.16
promoter activity interaction Z-score [5, 8]: -0.245 ± 0.04
promoter activity interaction Z-score [5, 9]: 0.0739 ± 0.0036
promoter activity interaction Z-score [5, 10]: -0.185 ± 0.069
promoter activity interaction Z-score [5, 11]: 0.291 ± 0.56
promoter activity interaction Z-score [5, 12]: 0.0029 ± 0.014
promoter activity interaction Z-score [5, 13]: -0.102 ± 0.055
promoter activity interaction Z-score [5, 14]: 0.203 ± 0.098
promoter activity interaction Z-score [5, 15]: 0.499 ± 0.44
promoter activity interaction Z-score [5, 16]: -0.0485 ± 0.1
promoter activity interaction Z-score [5, 17]: 0.0791 ± 0.26
promoter activity interaction Z-score [5, 18]: -0.114 ± 0.015
promoter activity interaction Z-score [5, 19]: 0.538 ± 0.72
promoter activity interaction Z-score [5, 20]: 0.583 ± 0.97
promoter activity interaction Z-score [5, 21]: 0.542 ± 0.91
promoter activity interaction Z-score [5, 22]: 0.336 ± 0.25
promoter activity interaction Z-score [6, 7]: -0.706 ± 0.049
promoter activity interaction Z-score [6, 8]: -0.479 ± 0.52
promoter activity interaction Z-score [6, 9]: -0.423 ± 0.84
promoter activity interaction Z-score [6, 10]: -0.991 ± 0.75
promoter activity interaction Z-score [6, 11]: 0.000824 ± 0.27
promoter activity interaction Z-score [6, 12]: -0.0931 ± 0.19
promoter activity interaction Z-score [6, 13]: -0.00328 ± 1.2
promoter activity interaction Z-score [6, 14]: 0.557 ± 0.39
promoter activity interaction Z-score [6, 15]: -0.22 ± 0.98
promoter activity interaction Z-score [6, 16]: -0.201 ± 0.28
promoter activity interaction Z-score [6, 17]: 0.646 ± 0.087
promoter activity interaction Z-score [6, 18]: -0.226 ± 0.84
promoter activity interaction Z-score [6, 19]: -0.114 ± 0.25
promoter activity interaction Z-score [6, 20]: 0.0123 ± 0.63
promoter activity interaction Z-score [6, 21]: 0.966 ± 0.27
promoter activity interaction Z-score [6, 22]: 0.526 ± 0.79
